Laboratory results published in PubChem BioAssay (Tox21).
Results filed as inconclusive are left out. The source made the active and inactive calls. Calls come from the whole dose curve; as a rule, active = well fitted inhibition curve with a large enough effect in the repeat runs; inconclusive = weak or mixed curves; inactive = flat fitted curve, though single readings scatter.

target: Luciferin 4-monooxygenase (Photinus pyralis) (UniProt P08659); assay: qHTS assay to identify small molecule inhibitors of firefly luciferase (AID 1224835); note: nearly all actives have a fitted effect of over 25% in size; details: purified P. pyralis luciferase, luminescence inhibition; series mostly up to 115 µM; activity change, negative = inhibition: at the top concentration
Text: U.S. Tox21 Program National Center for Advancing Translational Sciences [NCATS] NIH Chemical Genomics Center [NCGC] U.S. Environmental Protection Agency [EPA] National Institutes of Environmental Health Sciences [NIEHS] National Toxicology Program [NTP] U.S. Food and Drug Administration [FDA] Tox21 Assay Overview: Firefly (Photinus pyralis) luciferase is one of the most commonly used transcriptional reporters. Firefly luciferase reporter-gene assays are generally considered one of the most sensitive assay types (Wood, 1995; Wood, 1998). However, it was initially observed, in 1991, by Thompson et al., that compounds that resemble the substrates of firefly luciferase (FLuc) can act as competitive inhibitors of the enzyme, and that these compounds, upon interaction with luciferase in the cell, can actually stabilize the protein and increase its half-life. Previous profiling work by other groups to determine the prevalence of compounds that affect FLuc enzymatic activity (PubChem AID 411) identified that ~3% of the MLSMR library (then at ~72K) inhibited FLuc. […] Thus the Tox21 10K library is profiled for activity against FLuc using a biochemical assay of purified FLuc and KM concentrations of FLuc substrates (D-luciferin and ATP).
These assay plates were then treated with 23nL of compound or DMSO using a Kalypsys pin tool, which allows for delivery of a 6-point interplate titration of each compound to the assay plate (quantitative HTS.) 1 uL of firefly luciferase mix (containing 50 mM Tris acetate, pH 7.6, 0.04 uM P. pyralis luciferase, 0.01% Tween, 0.05% BSA and dH2O) was then delivered by FRD to each well. Luciferase activity was then measured using a ViewLux CCD imager.
% is set by controls: 0 for no effect and ±100 for the full control effect.

Luciferin 4-monooxygenase (Photinus pyralis), sequence (P08659 whole entry, looked up): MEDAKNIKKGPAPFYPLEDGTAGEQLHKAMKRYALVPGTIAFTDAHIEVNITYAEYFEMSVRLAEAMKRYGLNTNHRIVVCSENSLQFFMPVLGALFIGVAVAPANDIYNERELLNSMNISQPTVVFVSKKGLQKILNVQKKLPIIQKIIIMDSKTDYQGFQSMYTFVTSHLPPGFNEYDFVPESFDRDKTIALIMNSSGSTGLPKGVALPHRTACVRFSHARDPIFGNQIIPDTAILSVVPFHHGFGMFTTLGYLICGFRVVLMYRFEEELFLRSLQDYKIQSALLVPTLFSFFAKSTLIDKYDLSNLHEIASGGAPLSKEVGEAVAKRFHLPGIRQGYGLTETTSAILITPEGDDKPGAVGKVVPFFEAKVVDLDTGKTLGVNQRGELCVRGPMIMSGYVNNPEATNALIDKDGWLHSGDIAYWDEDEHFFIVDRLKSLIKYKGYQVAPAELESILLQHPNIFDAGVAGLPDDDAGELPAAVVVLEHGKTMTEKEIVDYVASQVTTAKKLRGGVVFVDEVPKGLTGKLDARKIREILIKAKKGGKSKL

Structure (SMILES)	activity change, negative = inhibition	Potency
O=C1O[C@@H]2[C@@H](O)[C@H](O)O[C@@H]2[C@H]1O	3.16% (inactive)	
CCOC(=O)c1ncn2c1CN(C)C(=O)c1cc(F)ccc1-2	3.84% [at 52.9 µM] (inactive)	
Cc1cccc(OCC(O)CNC(C)(C)C)c1C (stereo not given)	-0.673% [at 52.9 µM] (inactive)	
O=C(CCNNC(=O)c1ccncc1)NCc1ccccc1	-0.0018% [at 52.9 µM] (inactive)	
CC(=O)/C=C/C1C(C)=CCC(C)C1(C)C (stereo not given)	1.87% (inactive)	
COc1ccc2c(c1)C(=O)N(CCc1ccc(S(=O)(=O)NC(=O)NC3CCCCC3)cc1)C(=O)C2(C)C	-1.43% [at 52.9 µM] (inactive)	
FC(F)(F)c1ccccc1-n1ccnc1	-8.04% [at 52.9 µM] (inactive)	
CCC(C)(CCC(C)C)C(=O)O (stereo not given)	0.826% (inactive)	
C=C(C)C(=O)OCCNC(C)(C)C	2.38% (inactive)	
CC(C)C(=O)OCc1cccc(OC(=O)[C@@H]2N3C(=O)[C@@H](NC(=O)Cc4ccccc4)[C@H]3SC2(C)C)c1	2.26% [at 52.9 µM] (inactive)	
CO[C@@H]1[C@@H](OC(N)=O)[C@@H](O)[C@H](Oc2ccc3c(O)c(NC(=O)c4ccc(O)c(CC=C(C)C)c4)c(=O)oc3c2C)OC1(C)C	-5.83% [at 52.9 µM] (inactive)	
C=C(C)C(=O)OCCN(CC)CC	5.77% (inactive)	
CCOC(=O)/C=C/c1ccccc1		35.6 µM (active)
C[C@@H](Oc1ccc(CNC(=O)c2cccnc2Oc2ccc3c(c2)OCO3)c(F)c1)C(=O)O	4.88% (inactive)	
COc1cc2c(cc1OC)[C@@H]1CC(=O)[C@@H](CC(C)C)CN1CC2	1.77% [at 52.9 µM] (inactive)	
COc1ccc2nc(SCc3ncc(C)c(OC)c3C)[nH]c2c1		13.8 µM (active)
CCCOC(OCCC)OCCC	3.47% (inactive)	
O=C(CCN1CCN(CCO)CC1)N1c2ccccc2Sc2ccc(C(F)(F)F)cc21	3.06% [at 52.9 µM] (inactive)	
Nc1cccc(O)c1	-2.23% (inactive)	
O=C(O)c1ccc(Cl)cc1Cl	-4.51% (inactive)	

Structure (SMILES)	activity change, negative = inhibition	Potency
CN(C)C(=O)CNC(=O)Cc1ccccc1	-4.76% [at 52.9 µM] (inactive)	
O=S(=O)(O)c1ccc2cc(O)c(S(=O)(=O)O)cc2c1	0.427% (inactive)	
C=CC(OCC)OCC	1.98% (inactive)	
ClCCCl	3.67% (inactive)	
CCn1ccc(NS(=O)(=O)c2ccc(N)cc2)nc1=O	0.534% [at 52.9 µM] (inactive)	
NNc1nnc(NN)c2ccccc12		17.4 µM (active)
CCc1ccc(C=O)cc1	0.756% (inactive)	
CN(C)CCOCCO	1.94% (inactive)	
CC(C)C[C@H](NC(=O)CNC(=O)[C@H](Cc1ccc(O)cc1)NC(=O)[C@H](CO)NC(=O)[C@H](Cc1c[nH]c2ccccc12)NC(=O)[C@H](Cc1cnc[nH]1)NC(=O)[C@@H]1CCC(=O)N1)C(=O)N[C@@H](CCCN=C(N)N)C(=O)N1CCC[C@H]1C(=O)NCC(N)=O (stereo in doubt)	-1.74% [at 52.9 µM] (inactive)	
COC(=O)c1ccccc1C(=O)c1ccc(OCCN2CCCCC2)cc1	0.916% [at 52.9 µM] (inactive)	
Cc1cccc2nccnc12	-0.629% (inactive)	
C[C@H](N)[C@H](O)c1cccc(O)c1	-1.91% [at 52.9 µM] (inactive)	
COCCc1ccc(OCC2CO2)cc1 (stereo not given)	-9.62% [at 52.9 µM] (inactive)	
O=C1c2ccccc2C(=O)N1CCl	-1.05% (inactive)	
C=C1CC/C=C(\C)CC[C@@H]2[C@@H]1CC2(C)C	0.684% (inactive)	
CCCCNC1CC(C)(C)NC(C)(C)C1	0.14% (inactive)	
O=C(O)C(=O)Cc1ccccc1	-5.15% (inactive)	
COc1ccc(Br)c(C)c1	-3.64% (inactive)	
Cc1c(I)c(=O)n(-c2ccccc2)n1C	-0.229% [at 52.9 µM] (inactive)	
CC(=O)Nc1ccc(S(=O)(=O)Nc2ccc([N+](=O)[O-])cc2)cc1	-2.06% [at 52.9 µM] (inactive)	
